Measurements from PubChem BioAssay (NCI).
This is part of a sample that, as a whole, favours compounds with a hit. Of some 79,000 tested, about 15% had one in any assay. A number with no mark means an inactive call. The source made the active and inactive calls. Cut-off read from the data, not from the text of the source: active = growth inhibition above about 70%; inactive = the rest.

Experiments:
[1] = NCI Yeast Anticancer Drug Screen. Data for the rad50 strain (AID 155);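 note: 0% = growth of vehicle-only cultures of the same strain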; conditions: S. cerevisiae rad50 strain growth inhibition, hits give high values
Summary of the method: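 DNA repair mutant yeast, compound exposure, growth read-out; inhibition is taken relative to vehicle.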

[2] = NCI Yeast Anticancer Drug Screen. Data for the mec2-1 strain (AID 157); conditions: S. cerevisiae mec2-1 strain, hits give high values
Summary of the method: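 Strain: mec2-1 (DNA repair/cell cycle alteration). Compound exposure, then growth measured; inhibition expressed relative to vehicle.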

[3] = NCI Yeast Anticancer Drug Screen. Data for the sgs1 mgt1 strain (AID 161);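 note: 0% = growth of cultures given vehicle only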; conditions: S. cerevisiae sgs1 mgt1 strain, hits give high values
Summary of the method: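 Test agents were incubated with a DNA-repair-mutant yeast strain. Growth was then read and compared against vehicle-treated controls.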

[4] = NCI Yeast Anticancer Drug Screen. Data for the cln2 rad14 strain (AID 165);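 note: 0% = growth equal to vehicle treated cultures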; conditions: S. cerevisiae cln2 rad14 strain, hits give high values
Summary of the method: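 Compounds are applied to the cln2 rad14 yeast strain, and growth is then compared with that of vehicle-treated cultures to give inhibition.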

[5] = NCI Yeast Anticancer Drug Screen. Data for the bub3 strain (AID 167); conditions: S. cerevisiae bub3 mutant strain, hits give high values
Summary of the method: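 In this screen, a yeast mutant lacking normal mitotic checkpoint function is challenged with compound. Relative growth versus vehicle gives the inhibition value.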

[6] = NCI Yeast Anticancer Drug Screen. Data for the mlh1 rad18 strain (AID 175); conditions: S. cerevisiae mlh1 rad18 strain growth inhibition, hits give high values
Summary of the method: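 Read-out is yeast growth inhibition, calculated against vehicle-only controls. The compound was applied to a strain engineered with DNA damage repair alterations.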

[7] = at 5.0 µM (retest, dose inferred, filed as 0.5)
[8] = at 50.0 µM (retest, dose inferred, filed as 5.0)

| SMILES | growth inhibition [1, 7] | growth inhibition [1, 8] | growth inhibition ([1]; at 50.0 µM) | growth inhibition [2, 7] | growth inhibition [2, 8] | growth inhibition ([2]; at 50.0 µM) | growth inhibition [3, 7] | growth inhibition [3, 8] | growth inhibition ([3]; at 50.0 µM) | growth inhibition [4, 7] | growth inhibition [4, 8] | growth inhibition ([4]; at 50.0 µM) | growth inhibition [5, 7] | growth inhibition [5, 8] | growth inhibition ([5]; at 50.0 µM) | growth inhibition [6, 7] | growth inhibition [6, 8] | growth inhibition ([6]; at 50.0 µM) |
| --- | --- | --- | --- | --- | --- | --- | --- | --- | --- | --- | --- | --- | --- | --- | --- | --- | --- | --- |
| CCN1CCC(O)(c2ccc(Cl)cc2)C(C(=O)c2ccc(Cl)cc2)C1 (stereo unspecified) | -8% | 65% | 99% (active) | 6% | 74% (active) | 97.8% (active) | 3% | 67% | 98.8% (active) | -7% | 93% (active) | 97.2% (active) | 18% | 80% (active) | 98.5% (active) | 3% | 77% (active) | 98.5% (active) |
| Cc1ccc2c(C)c3ccc4ccccc4c3c[n+]2c1 | 74% (active) | 94% (active) | 71.2% (active) | 65% | 89% (active) | 83.5% (active) | 87% (active) | 95% (active) | 85.2% (active) | 51% | 71% (active) | 52.6% | 69% | 88% (active) | 86.5% (active) | 52% | 88% (active) | 72.5% (active) |
| Nc1cccc([As]=S)c1 (stereo unspecified) | 7% | 99% (active) | 98.5% (active) | 11% | 99% (active) | 98.9% (active) | -9% | 100% (active) | 91.5% (active) | 13% | 98% (active) | 96.9% (active) | -4% | 99% (active) | 98.8% (active) | 15% | 99% (active) | 98.8% (active) |
| Nc1cc2[nH]cnc2c([Se])n1 | -155% | -6% | 56% | -39% | -11% | 62.9% | -54% | 19% | 48% | -60% | -33% | 7.45% | -75% | 21% | 57.5% | -141% | -29% | 83.8% (active) |
| CN1CCN(c2ccc3nc(-c4ccc5nc(-c6ccc(N(C)CCCl)cc6)[nH]c5c4)[nH]c3c2)CC1 | 1% | 99% (active) | 98.4% (active) | -10% | 99% (active) | 98.8% (active) | -7% | 99% (active) | 98.8% (active) | 47% | 99% (active) | 98.6% (active) | -18% | 99% (active) | 98.8% (active) | -16% | 99% (active) | 98.4% (active) |
| O=[As]c1ccccc1O (stereo unspecified) | 1% | 96% (active) | 96.6% (active) | 0% | 98% (active) | 98.1% (active) | 2% | 98% (active) | 90.3% (active) | -9% | 98% (active) | 92.2% (active) | -5% | 97% (active) | 97.3% (active) | -1% | 98% (active) | 96.5% (active) |
| COC1CCCC2OC3(OC)C(OC)CCCC3OC12OC (stereo unspecified) | 3% | -4% | 12.2% | -1% | -3% | 14.7% | 2% | -2% | 10.2% | 5% | -39% | 40.9% | 3% | 9% | 27.2% | -1% | -11% | 7.85% |
| Nc1nc(N)c(-c2ccc(Cl)c(Cl)c2)c(CCc2ccc(CNC(=O)c3cccc(S(=O)(=O)F)c3)cc2)n1 | -3% | 96% (active) | 62.7% | -1% | 99% (active) | 59.2% | 7% | 99% (active) | 45.9% | -10% | 97% (active) | 54.6% | -9% | 98% (active) | 47.4% | 30% | 98% (active) | 54% |
| COC12C(COC(N)=O)C3=C(C(=O)C(C)=C(N)C3=O)N1CC1C2N1C (stereo unspecified) | 10% | 74% (active) | 43.6% | 16% | 84% (active) | 44.6% | 16% | 77% (active) | 55.7% | 1% | 77% (active) | 38.4% | 5% | 55% | 31% | 34% | 92% (active) | 75.8% (active) |
| Cc1c2ccncc2c(CN(CCCl)CCCl)c2c3ccccc3n(C)c12 | 10% | 98% (active) | 90.3% (active) | 17% | 99% (active) | 88.5% (active) | -25% | 86% (active) | 85.2% (active) | 6% | 96% (active) | 88.2% (active) | -10% | 80% (active) | 82.1% (active) | 24% | 99% (active) | 91.8% (active) |
| CC(CCc1ccccc1)NC(C)C(O)c1ccc(O)cc1 (stereo unspecified) | 1% | 32% | 49% | 4% | 55% | 28.6% | 23% | 66% | 52.2% | 9% | 42% | 68.3% | 9% | 40% | 64.8% | 45% | 71% (active) | 78.1% (active) |
| C/C(=N\NC(N)=O)C(CN1CCCCC1)C(c1ccccc1)c1c(O)c2ccccc2oc1=O (stereo unspecified) | 14% | 14% | 82.7% (active) | 15% | 15% | 83% (active) | 6% | 6% | 87.6% (active) | 0% | 0% | 72.8% (active) | 17% | 17% | 79% (active) | 17% | 17% | 81.5% (active) |
| C/C(=C\c1ccccc1)[N+](=O)[O-] | 96% (active) | 99% (active) | 98.7% (active) | 26% | 100% (active) | 93.2% (active) | 26% | 98% (active) | 92.4% (active) | 11% | 97% (active) | 46.9% | 12% | 99% (active) | 94.2% (active) | 35% | 99% (active) | 99.3% (active) |
| CC(C)c1ccc(C(c2c(O)c3ccccc3oc2=O)c2c(O)c3ccccc3oc2=O)cc1 | 3% | 91% (active) | 98.5% (active) | -5% | 95% (active) | 97.9% (active) | -10% | 95% (active) | 98.7% (active) | -4% | 98% (active) | 99.3% (active) | -9% | 92% (active) | 98.6% (active) | -11% | 97% (active) | 98.4% (active) |
| Cc1ccc(OP(=O)(Oc2ccc(C)cc2)Oc2ccc(C)cc2)cc1.Cc1ccc(OP(=O)(Oc2ccc(C)cc2)Oc2ccc(C)cc2)cc1.Cc1ccc(OP(=O)(Oc2ccc(C)cc2)Oc2ccc(C)cc2)cc1.Cc1ccc(OP(=O)(Oc2ccc(C)cc2)Oc2cccc(C)c2)cc1.[Cd+2].[O-][Cl+3]([O-])([O-])O | 12% | 64% | 58.6% | 6% | 33% | 45% | 9% | 29% | 20% | -11% | 32% | 62.6% | 10% | 23% | 36.6% | 10% | 36% | 39.2% |
| COc1ccc(/C=C(\C)[N+](=O)[O-])cc1OC | 53% | 97% (active) | 90.1% (active) | 41% | 99% (active) | 92% (active) | 55% | 99% (active) | 91% (active) | 26% | 98% (active) | 87.3% (active) | 42% | 98% (active) | 93.8% (active) | 58% | 99% (active) | 93% (active) |
| C[N+](C)(C)CC1Cc2ccccc2C1=O (stereo unspecified) | 25% | 98% (active) | 90% (active) | 20% | 99% (active) | 93.2% (active) | 14% | 99% (active) | 92% (active) | 10% | 85% (active) | 90.5% (active) | 32% | 99% (active) | 91.5% (active) | 26% | 99% (active) | 92.5% (active) |
